The record followed here is PubChem BioAssay (Tox21).

Results filed as inconclusive are left out. A call without a number means that no potency is given here. A number with no mark means an inactive call. Active and inactive are the calls of the source. Calls follow the shape of the dose curve; as a rule, active = well fitted cell-killing curve with a large enough effect in the repeat runs; inconclusive = weak or mixed curves, or effect the other way; inactive = flat fitted curve, though single readings scatter.
Potency is read from the fitted curve at half-maximal effect.

A short description of this assay: qHTS assay to identify small molecule agonists of the sonic hedgehog signaling (Shh) pathway - cell viability counter screen (AID 1259366). Also: nearly all actives have a fitted effect of over 50% in size. Particulars: NIH/3T3 Gli1-Luc viability, CellTiter-Fluor, 24 h; series mostly up to 92.4 µM. An excerpt:
National Center for Advancing Translational Sciences [NCATS]
NIH Chemical Genomics Center [NCGC]
U.S. Environmental Protection Agency [EPA]
National Institutes of Environmental Health Sciences [NIEHS]
National Toxicology Program [NTP]
U.S. Food and Drug Administration [FDA]
The sonic hedgehog (Shh) pathway is essential for normal embryonic development. Dysregulation of the Shh pathway can cause severe developmental defects in organs. Therefore chemicals that interfere with the pathway are potential developmental toxicants. A cell line designated 3T3Gli1-Luc (DMB/OARSA/CFSAN/FDA, Laurel, MD), a NIH/3T3 derived clone containing stably integrated Gli1-Luc reporter is used to detect chemical interference of the Shh pathway, by changes in the expression of the firefly Luc gene under the control of the Gli1 transcriptional response element. This cell line was used to screen Tox21 libraries for identifying and prioritizing the potential developmental toxicants that interfere Shh pathway. The cytotoxicity of the compounds was tested in parallel by measuring the cell viability using CellTiter-Fluor assay system (Promega, Madison, WI) in the same wells.
Tox21 Assay Protocol Summary:
3T3 Gli1-Luc cells were dispensed at 2,000 per well in 5uL of culture medium into white solid bottom 1536-well plates (Greiner Bio-One, Monroe, NC) using a Multidrop Combi (Thermo Scientific, Waltham, MA) dispenser. The assay plates were incubated at 37 C and 5% CO2 for 4hr, and then 23nL of compounds dissolved in DMSO and positive control were transferred using a Pintool station (Wako, San Diego, CA). The assay plates were incubated at 37C and 5% CO2 for 24hr. For viability read, after 23hr of compound treatment, 1uL of CellTiter-Fluor reagent (Promega Corporation, Madison, WI) was added to each well of the assay plates using Flying Reagent Dispenser (FRD, Aurora Discovery, San Diego, CA) and incubated the assay plates at 37C for 1hr. The fluorescence signal was quantified using a ViewLux plate reader (Perkin Elmer, Shelton, CT).
(In general: Quantitative high-throughput screening tests each substance at several concentrations.)
Regarding `CCCCCCCC/C=C\CCCCCCCC(=O)N(CCO)CCO`, the Potency result was “inactive”.
Same read-out and setting: for `C=Cc1ccncc1` the value was “inactive”; for `CCOC(=O)[C@H](C)O`, “inactive”; for `C[C@H]1O[C@@H](O[C@H]2CC[C@@]3(C)[C@H](CC[C@@H]4[C@@H]3C[C@@H](O)[C@]3(C)[C@@H](C5=CC(=O)OC5)CC[C@]43O)C2)C[C@H](O)[C@@H]1O[C@H]1C[C@H](O)[C@H](O[C@H]2C[C@H](O)[C@H](O[C@@H]3O[C@H](CO)[C@@H](O)[C@H](O)[C@H]3O)[C@@H](C)O2)[C@@H](C)O1`, “inactive”.
Still for that read-out and setting: for `CCC1(C)C(=O)N(Cl)C(=O)N1Cl` (stereo not given) the value was “inactive”; for `C=C(C)C1CCC(C)CC1O` (stereo not given), “inactive”.
As for `C=CC(=O)OCC(Br)CBr` (stereo not given), the Potency entry is “inactive”.
The same measure, in the same setting: the result for `CCC(C)(C)c1ccc(CC(C)CN2C[C@@H](C)O[C@@H](C)C2)cc1` (stereo not given in full) reads “inactive”; that for `C/C(=N\[Si](C)(C)C)O[Si](C)(C)C`, “inactive”.
On the same count and under the same terms, the result for `CCCCCCCCc1ccc(Nc2ccc(CCCCCCCC)cc2)cc1` reads “inactive”; that for `CN[C@H]1CC[C@@H](c2ccc(Cl)c(Cl)c2)c2ccc(S(N)(=O)=O)cc21`, 30.6 µM (active); that for `CCCCCCCCOC(=O)c1cc(O)c(O)c(O)c1`, 24.3 µM (active).
With `C=CC(=O)OCCOC1C2CCC1C1CC=CC12` (stereo not given), the viability change, negative = cytotoxic was 9.3% [at 19 µM].
For the compound `Cc1c[nH]c(=O)[nH]c1=O`, the Potency entry was “inactive”.
Consider `CCc1cccc(C)c1N(C(=O)CS(=O)(=O)O)C(C)COC` (stereo not given), for which the Potency result is “inactive”.
With `CCOC=C(C(=O)OCC)C(=O)OCC`, the Potency entry was “inactive”.
For `O=[N+]([O-])c1ccc(CO)cc1`, the Potency result is “inactive”.
On the same count and under the same terms, the result for `CCN(CC)c1ccc(C=O)c(O)c1` reads “inactive”; that for `Cc1ccc(S(=O)(=O)C(I)I)cc1`, 6.11 µM (active); that for `NC(=O)C1CO1` (stereo not given), “inactive”.
The same measure, in the same setting: for `CN1CCN(C)CC1` the value was “inactive”; for `CC(C)(C)C1=CC(=O)C(C(C)(C)C)=CC1=O`, “inactive”.
On to `CCCCCCCCSCc1cc(C)c(O)c(CSCCCCCCCC)c1`, for which the Potency result is “inactive”.
For `S=C1NC=NC2N=CNC12` (stereo not given), the Potency result was “inactive”.
On the same count and under the same terms, for `Cc1cccc(C)c1C` the value was “inactive”; for `N#Cc1nc(Cl)c(Cl)c(Cl)c1Cl`, 5.45 µM (active); for `CCCCCCCCCCCCCCCCC(C(=O)O)C(O)(CC(=O)O)C(=O)O` (stereo not given), “inactive”.
Still for that read-out and setting: for `CC(C)(c1ccc(Oc2ccc(N)cc2)cc1)c1ccc(Oc2ccc(N)cc2)cc1` the value was “inactive”; for `CN(C)CCOc1ccc(/C(=C(/CCCl)c2ccccc2)c2ccccc2)cc1`, 51 µM (active); for `CSc1ccc(O)cc1C`, 43.3 µM (active).
On the same count and under the same terms, for `CN(C/C=C/c1ccccc1)Cc1cccc2ccccc12` the value was “inactive”; for `Cc1cc(F)ccc1-c1cc(N2CC[C@@H](O)[C@H]2CO)ncc1N(C)C(=O)C(C)(C)c1cc(C(F)(F)F)cc(C(F)(F)F)c1`, 42.6 µM (active); for `Cn1ccnc1`, “inactive”.
For `CC(C)C(=O)C(C)C`, the Potency result was “inactive”.
On to `COc1cc(C(C)C)ccc1C`, for which the viability change, negative = cytotoxic is 0.547% [at 19 µM].
With `CC(C)c1ccc2sc3ccccc3c(=O)c2c1`, the Potency result was “inactive”.
On the same count and under the same terms, the result for `Brc1cc(Br)cc(Br)c1` reads “inactive”; that for `COC(=O)c1ccc([N+](=O)[O-])cc1`, “inactive”; that for `CCCCCN=C(N)N/N=C/c1c[nH]c2ccc(OC)cc12`, 8.41 µM (active).
Take `CCN(CCC#N)c1ccc(N=Nc2ccc([N+](=O)[O-])cc2)cc1`: the Potency result is “inactive”.
